More than one record can exist for a structure, and the calls need not agree. Activity calls are given as the source filed them. The calls were made as follows: active = hit-call score of the fitted dose curve at least 0.9, where 1 is the maximum; inactive = score below 0.9.

Results on 6 molecules are retold here after PubChem BioAssay (EPA / NIEHS).

Read-out in assay [1]: Urokinase-type plasminogen activator receptor (uPAR), PLAUR (gene 5329)
As to the kind of experiment: BSK_4H_uPAR: BioMAP Diversity Plus: 4H Assay for Urokinase-type plasminogen activator receptor (uPAR) Biomarker Activity (AID 2283030). Particulars: primary human endothelial cells (HUVEC); actives raise or lower the signal. Put shortly: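 Human umbilical vein endothelial cells in the 4H system, 24 h after chemical dosing. Cell-surface uPAR measured by ELISA, fitted in both directions versus DMSO; cytotoxicity checked by SRB total protein in parallel cultures.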

Read-out in assay [2]: Vascular endothelial growth factor receptor 2 (Homo sapiens) (UniProt P35968)
Briefly: BSK_4H_VEGFRII: BioMAP Diversity Plus: 4H Assay for Vascular endothelial growth factor receptor 2 (VEGFR2) Biomarker Activity (AID 2283031).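 As to AC50: cell-surface VEGFR2 protein level quantified by ELISA.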 Particulars: primary human endothelial cells (HUVEC); actives raise or lower the signal. An outline of the steps: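 Primary human umbilical vein endothelial cells (4H system), 24 h exposure; cell-surface VEGFR2 measured by ELISA. Bidirectional fitting versus DMSO; cytotoxicity checked in parallel by SRB total-protein staining.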

Read-out in assay [3]: Human Leukocyte Antigen - DR isotype (HLADR), HLA-DRA (gene 3122)
As to the kind of experiment: BSK_BE3C_HLADR: BioMAP Diversity Plus: BE3C Assay for Human Leukocyte Antigen - DR isotype (HLADR) Biomarker Activity (AID 2283032). Particulars: primary human bronchial epithelial cells; actives raise or lower the signal. Put shortly:
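Human primary bronchial epithelial cells (BE3C system) exposed to compound for 24 hours; cell-surface HLA-DR measured by ELISA, fitted bidirectionally relative to DMSO. Total protein by SRB in parallel cultures tracked cytotoxicity.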

Read-out in assay [4]: Vascular cell adhesion molecule 1 (VCAM1), VCAM1 (gene 7412)
As to the kind of experiment: BSK_4H_VCAM1: BioMAP Diversity Plus: 4H Assay for Vascular cell adhesion molecule 1 (VCAM1) Biomarker Activity (AID 2283033). Particulars: primary human endothelial cells (HUVEC); actives raise or lower the signal. Put shortly: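 Primary human umbilical vein endothelial cells, 4H stimulation system, treated for 24 h; cell-surface VCAM-1 quantified by ELISA. Bidirectional fitting against DMSO; cytotoxicity tracked by SRB total-protein staining in parallel cultures.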

Read-out in assay [5]: Interferon-gamma inducible Protein 10 (IP10), CXCL10 (gene 3627)
Briefly: BSK_BE3C_IP10: BioMAP Diversity Plus: BE3C Assay for Interferon-gamma inducible Protein 10 (IP10) Biomarker Activity (AID 2283034). Particulars: primary human bronchial epithelial cells; actives raise or lower the signal. An outline of the steps:
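Primary human bronchial epithelial cells, with IP-10 measured by ELISA 24 hours after chemical dosing. Bidirectional fit against DMSO; cytotoxicity checked by SRB total protein staining in parallel cultures.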

Read-out in assay [6]: Transforming growth factor beta 1 (TGFb1), TGFB1 (gene 7040)
Briefly: BSK_BE3C_TGFb1: BioMAP Diversity Plus: BE3C Assay for Transforming growth factor beta 1 (TGFb1) Biomarker Activity (AID 2283036). Particulars: primary human bronchial epithelial cells; actives raise or lower the signal. An outline of the steps: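 Primary human bronchial epithelial cells dosed with chemical; TGF-b1 measured by ELISA 24 h after dosing. Bidirectional curve fitting against DMSO negative control; SRB total-protein staining in parallel cultures gauged cytotoxicity.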

Read-out in assay [7]: Plasminogen activator inhibitor-1 (PAI1), SERPINE1 (gene 5054)
Briefly: BSK_BE3C_PAI1: BioMAP Diversity Plus: BE3C Assay for Plasminogen activator inhibitor-1 (PAI1) Biomarker Activity (AID 2283037). Particulars: primary human bronchial epithelial cells; actives raise or lower the signal. An outline of the steps:
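Primary human bronchial epithelial cells (BE3C system) exposed 24 h; PAI-1 quantified by ELISA. Parallel sulforhodamine B staining of total protein flags cytotoxicity. Bidirectional fit versus DMSO.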

Read-out in assay [8]: urokinase plasminogen activator (uPA), PLAU (gene 5328)
As to the kind of experiment: BSK_BE3C_uPA: BioMAP Diversity Plus: BE3C Assay for urokinase plasminogen activator (uPA) Biomarker Activity (AID 2283038).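 As to outcome: uPA protein level quantified by ELISA in cell cultures; uPA read one day after compound addition.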 Particulars: primary human bronchial epithelial cells; actives raise or lower the signal. An outline of the steps: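 Primary human bronchial epithelial cells, uPA measured by ELISA 24 h after dosing. Bidirectional change relative to DMSO; cytotoxicity checked in parallel cultures by sulforhodamine B total-protein staining.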

Read-out in assay [9]: Urokinase-type plasminogen activator receptor (uPAR), PLAUR (gene 5329)
As to the kind of experiment: BSK_BE3C_uPAR: BioMAP Diversity Plus: BE3C Assay for Urokinase-type plasminogen activator receptor (uPAR) Biomarker Activity (AID 2283039).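 As to outcome: cells exposed to compound for one day before measurement.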 Particulars: primary human bronchial epithelial cells; actives raise or lower the signal. Put shortly: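 Primary human bronchial epithelial cells dosed for 24 h; uPAR quantified by ELISA with bidirectional fitting against DMSO. Overt cytotoxicity assessed in parallel cultures by SRB total-protein staining (0.1% SRB, 560 nm).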

Read-out in assay [10]: Interleukin-6 (IL6), IL6 (gene 3569)
Briefly: BSK_CASM3C_IL6: BioMAP Diversity Plus: CASM3C Assay for Interleukin-6 (IL6) Biomarker Activity for (AID 2283040). Particulars: primary human coronary artery smooth muscle cells; actives raise or lower the signal.

Read-out in assay [11]: Tissue plasminogen activator (tPA), PLAT (gene 5327)
Briefly: BSK_BE3C_tPA: BioMAP Diversity Plus: BE3C Assay for Tissue plasminogen activator (tPA) Biomarker Activity (AID 2283041).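 As to outcome: tPA level quantified by ELISA one day after compound addition.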 Particulars: primary human bronchial epithelial cells; actives raise or lower the signal. An outline of the steps: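 Primary human bronchial epithelial cells in the BE3C system, exposed to compound for 24 h. tPA was quantified by ELISA; DMSO served as baseline, with gain or loss of signal fitted. Cytotoxicity checked in parallel cultures by SRB total-protein staining.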

Read-out in assay [12]: Interleukin-8 (IL8), CXCL8 (gene 3576)
Briefly: BSK_CASM3C_IL8: BioMAP Diversity Plus: CASM3C Assay for Interleukin-8 (IL8) Biomarker Activity (AID 2283042).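 Also: IL-8 protein level quantified by ELISA.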 Particulars: primary human coronary artery smooth muscle cells; actives raise or lower the signal.

Read-out in assay [13]: Human Leukocyte Antigen - DR isotype (HLADR), HLA-DRA (gene 3122)
Briefly: BSK_CASM3C_HLADR: BioMAP Diversity Plus: CASM3C Assay for Human Leukocyte Antigen - DR isotype (HLADR) Biomarker Activity (AID 2283043).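 Also: cell-surface HLA-DR protein level quantified by ELISA.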 Particulars: primary human coronary artery smooth muscle cells; actives raise or lower the signal.

Read-out in assay [14]: Macrophage colony-stimulating factor (MCSF), CSF1 (gene 1435)
As to the kind of experiment: BSK_CASM3C_MCSF: BioMAP Diversity Plus: CASM3C Assay for Macrophage colony-stimulating factor (MCSF) Biomarker Activity (AID 2283044).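 Also: M-CSF protein amount quantified by ELISA after 24 h exposure.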 Particulars: primary human coronary artery smooth muscle cells; actives raise or lower the signal.

Read-out in assay [15]: Low-density lipoprotein receptor (LDLR), LDLR (gene 3949)
Briefly: BSK_CASM3C_LDLR: BioMAP Diversity Plus: CASM3C Assay for Low-density lipoprotein receptor (LDLR) Biomarker Activity (AID 2283045).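 Also: LDLR protein level on the cell surface quantified by ELISA.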 Particulars: primary human coronary artery smooth muscle cells; actives raise or lower the signal.

Read-out in assay [16]: Monocyte Chemoattractant Protein-1 (MCP1), CCL2 (gene 6347)
As to the kind of experiment: BSK_CASM3C_MCP1: BioMAP Diversity Plus: CASM3C Assay for Monocyte Chemoattractant Protein-1 (MCP1) Biomarker Activity (AID 2283046).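 Also: MCP-1 level quantified by ELISA 24 h after dosing.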 Particulars: primary human coronary artery smooth muscle cells; actives raise or lower the signal.

Assay [17] in a line: BSK_CASM3C_Proliferation: Cell Proliferation Assessment in the BioMAP Diversity Plus: CASM3C Assay (AID 2283047).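 Also: sulforhodamine B total protein stain as relative cell number at 560 nm; sub-confluent cells exposed 48 h before staining; fitted both ways against DMSO so gain or loss of cell number.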 Particulars: primary human coronary artery smooth muscle cells.
Read-out in assay [18]: Monokine induced gamma interferon (MIG), CXCL9 (gene 4283)
As to the kind of experiment: BSK_CASM3C_MIG: BioMAP Diversity Plus: CASM3C Assay for Monokine induced gamma interferon (MIG) Biomarker Activity (AID 2283048).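 Also: MIG protein level measured by ELISA.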 Particulars: primary human coronary artery smooth muscle cells; actives raise or lower the signal.

Read-out in assay [19]: serum amyloid A (SAA), SAA1 (gene 6288)
Briefly: BSK_CASM3C_SAA: BioMAP Diversity Plus: CASM3C Assay for serum amyloid A (SAA) Biomarker Activity (AID 2283049).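 Also: SAA protein level quantified by ELISA.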 Particulars: primary human coronary artery smooth muscle cells; actives raise or lower the signal.

Read-out in assay [20]: Monokine induced gamma interferon (MIG), CXCL9 (gene 4283)
Briefly: BSK_BE3C_MIG: BioMAP Diversity Plus: BE3C Assay for Monokine induced gamma interferon (MIG) Biomarker Activity (AID 2283035). Particulars: primary human bronchial epithelial cells; actives raise or lower the signal. An outline of the steps: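 MIG level was determined by ELISA after 24 h chemical treatment of primary human bronchial epithelial cells. Values were fitted bidirectionally with DMSO as the negative control and activity baseline.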

As to `CCCCOC(=O)c1ccccc1C(=O)OCCCC`, the outcome in assay [1], in assay [2], in [3], in assay [4], in assay [5] and in assay [6] was inactive. Also, the result in assay [7], in assay [8], in assay [9], in assay [10], in assay [11] and in [12] was inactive. In addition, the outcome in [13], in assay [14], in assay [15], in assay [16], in [17] and in assay [18] was inactive. Also, the outcome in assay [19] was inactive. The AC50 in assay [14] is 0.767 µM (active); in assay [17] it was 34.9 µM (active).

In the case of `CCCC1COC(Cn2cncn2)(c2ccc(Cl)cc2Cl)O1` (stereo not given), the result in assay [1], in assay [2], in [3], in assay [4], in [5] and in assay [20] was inactive. The outcome in assay [6], in assay [7], in assay [8], in assay [9], in [10] and in assay [11] was inactive. For the same molecule, the outcome in [12], in [13], in [14], in [15], in assay [16] and in [17] was inactive. Further, the outcome in assay [18] and in assay [19] was inactive.

For the molecule `Cc1ccc(-c2c(Cl)nc(C#N)n2S(=O)(=O)N(C)C)cc1`, the AC50 is 14.7 µM (active) in [1]; 20 µM (active) in assay [2]; 5.94 µM (active) in assay [3]; 16.6 µM (active) in assay [4]; 6.57 µM (active) in assay [5]; 3.97 µM (active) in assay [7]. For the same molecule, the result in assay [6], in assay [8], in assay [9], in assay [10], in assay [11] and in assay [12] was inactive. Further, the result in [13], in assay [14], in [15], in assay [16], in [17] and in assay [18] was inactive. The outcome in [19] was inactive.

As to `CC1COC(Cn2cncn2)(c2ccc(Oc3ccc(Cl)cc3)cc2Cl)O1` (stereo not given), the concentration at half-maximal activity (AC50) is 24.3 µM (active) in assay [1]; 20 µM (active) in assay [3]; 32.2 µM (active) in [4]; 31.7 µM (active) in [5]; 29.3 µM (active) in assay [20]; 20 µM (active) in assay [7]. For the same molecule, the AC50 in assay [8] is 20 µM (active); in [9], 30.3 µM (active); in assay [11], 27.4 µM (active); in [17], 27.8 µM (active). In addition, the outcome in [2], in assay [6], in [10], in assay [12], in assay [13] and in assay [14] was inactive. For the same molecule, the outcome in assay [15], in assay [16], in assay [18] and in assay [19] was inactive.

Take `COc1nc(C)nc(NC(=O)NS(=O)(=O)c2ccccc2Cl)n1`: the outcome in assay [1], in [2], in assay [3], in assay [4], in assay [5] and in assay [6] was inactive. Further, the result in [7], in assay [8], in assay [9], in assay [10], in assay [11] and in [12] was inactive. Moreover, the outcome in assay [13], in assay [14], in assay [15], in [16], in [17] and in assay [18] was inactive. Also, the outcome in [19] was inactive. The half-maximal activity concentration (AC50) was 0.29 µM (active) in assay [6] and 0.507 µM (active) in [16].

Take `N#Cc1nn(-c2c(Cl)cc(C(F)(F)F)cc2Cl)c(N)c1S(=O)C(F)(F)F` (stereo not given): the AC50 in [1] was 23.2 µM (active); in assay [2], 31.7 µM (active); in assay [3] it was 14.2 µM (active); in [4], 20 µM (active); in [5] it was 23.2 µM (active); in assay [7], 20 µM (active). The results for the AC50 in assay [14] and in assay [17] were 25.1 µM (active) and 20 µM (active), respectively. Further, the result in [6], in [8], in [9], in [10], in assay [11] and in assay [12] was inactive. Further, the outcome in assay [13], in assay [15], in assay [16], in assay [18] and in assay [19] was inactive.

The term AC50 denotes the midpoint of the concentration-response curve, whichever way the signal moves.
